Bioassay records: PubChem, several laboratories
An excerpt weighted towards active compounds, which were near 1.2% of everything screened.
NFkB transloc inh: blocks IL-1B driven NFkB nuclear translocation in HUVEC cells. HUVEC IL-1B NFkB p65 nuclear translocation imaging. inhibition, % at 2 µM. 0.43% of 94,000 active. AID 796;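 active = inhibition above about 30% together with a positive call from visual inspection of the well image, limit read from the data; inconclusive = inhibition above a set limit but visual check negative; inactive = inhibition not above a set limit, visual check negative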;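 note: nuclear over cytoplasmic p65 intensity ratio measured by imaging; 0% = IL-1B stimulated DMSO wells and 100% = unstimulated DMSO wells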
HUVEC tox TNFa: toxic to HUVEC cells under TNF alpha stimulation; HUVEC TNFalpha-stimulated, Hoechst cell count, imaging; cell count reduction, % at 2 µM; 0.17% of 93,000 active; AID 848;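 active = cell count reduction exceeding the screen mean by over 5 SD, scaled to untreated wells per plate, cut at about 78% in these data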;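 note: cells counted after 24 h of TNF alpha exposure following the 1 h pretreatment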
Phagocytosis inh: macrophage phagocytosis inhibition; 0.07% of 110,000 active; inhibition, % at 5 µM; J774A.1 macrophage IgG-bead phagocytosis, imaging;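 active = inhibition above the mean of the plate negative controls plus 5 SD, cut at about 13% in these data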;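 note: phagocytic index as fraction of beads internalized from green versus red external bead signal; plate controls were DMSO negative control for no effect and cytochalasin-D positive control for full effect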
IL1B NFkB pot: enhances IL-1B driven NFkB nuclear translocation | HUVEC IL-1B NFkB p65 nuclear translocation imaging | activation, % at 2 µM | 0.3% of 94,000 active;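 active = activation above 40%, about the mean plus 3 SD, also judged a hit on visual image review; inconclusive = activation above 40% but not a hit on visual review; inactive = activation not above 40% and no visual hit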;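 note: percent activation is computed from the nuclear over cytoplasmic p65 intensity ratio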
VCAM1 TNFa inh: reduces TNF alpha induced VCAM1 expression in HUVEC; AID 802; HUVEC TNFa-induced VCAM-1 immunofluorescence, high-content imaging; 0.48% of 95,000 active; inhibition, % at 2 µM;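 active = inhibition above the batch mean plus 3 SD, with images confirmed as a hit by eye, cut at about 37% in these data; inconclusive = inhibition above that limit but hit not confirmed in images; inactive = inhibition not above that limit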;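 note: 0% = TNF-stimulated DMSO wells and 100% = unstimulated control wells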
HUVEC tox IL1B: HUVEC cytotoxicity counter-screen, IL-1B stimulated | cell count reduction, % at 2 µM | HUVEC cell count loss, Hoechst imaging | 0.41% of 94,000 active;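 active = cell count reduction more than 3 SD above the screen-wide mean, cut at about 70% in these data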;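 note: normalized per plate to untreated control cells as the no-loss baseline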
* = called active by the depositor; ? = inconclusive; . = not tested or not shown; + = active, no number; [ ] = dose if it differs, or a comment.

SMILES	NFkB transloc inh	HUVEC tox TNFa	Phagocytosis inh	IL1B NFkB pot	VCAM1 TNFa inh	HUVEC tox IL1B
Cc1csc(NC(=O)c2ccccc2C(=O)O)n1	25	-5	-2	-25	10	86*
O=C(NCC(F)(F)F)Nc1cccnc1	77*	-5	.	-77	10	90*
C#CC(=O)N(c1cc(OC)ccc1OC)C(C(=O)NC1CCCC1)c1cccs1 (stereo not drawn)	-9	15	73*	9	35	43
Nc1nc(C(=O)N2CCOCC2)nn1S(=O)(=O)c1ccc(Cl)cc1	-3	1	0	3	7	92*
COc1ccccc1C(=O)Nc1nnn(C)n1	4	78*	-1	-4	53	24
CC(=O)c1cccc(NC(=O)c2cc(-c3ccc(F)cc3)on2)c1	1	73	0	-1	71*	27
CCCC1=Nc2cc(C(=O)NCCCOC(C)C)ccc2Sc2ccccc21	-12	-5	.	12	-6	-8
CC(C)OC(=O)Cn1nnc2c(cnn2-c2ccccc2)c1=O	-17	-11	.	17	16	-15
CCOC(=O)c1c(C)n(C)c2ccc(OC)c(NC(=O)CN3CCN(C4CCCCC4)CC3)c12	25	-19	2	-25	-14	87*
O=c1cc(CO)oc(CN2CCN(c3ccccc3)CC2)c1O	-13	86*	-2	13	16	-26
CCn1c(CN2CCN(c3ccc(Cl)cc3)CC2)nc2ccccc21	-36	-19	.	36	58*	-5
CCOC(=O)C[n+]1c(C)sc2ccc(OC)cc21	43*	7	-4	-43	-2	-21
COc1ccnc(Oc2ccccc2)c1C(=O)N/C=N/OCc1ccc(F)cc1Cl	14	-13	0	-14	-6	95*
CCC1=NC(c2ccccc2Cl)N(O)C1(C)C (stereo not drawn)	-6	70	0	6	59*	23
CCN(c1ccc(C)c(C)c1)S(=O)(=O)c1ccc2c(c1)CCN2C(=O)CCC(=O)O	-54	-26	-1	54*	21	-12
Cn1c2ccccc2c2ncn(Cc3ccco3)c(=O)c21	-15	-10	0	15	17	-12
CCOC(=O)c1cc(C(C)(C)C)oc1CNC(=O)c1c(C)oc2c1CCCC2	-9	1	.	9	-1	-8
CC(=O)Nc1c(O)nc(SCc2ccccc2C#N)[nH]c1=O	.	.	-14	.	.	.
CC12C=CC3(O1)C(C(=O)N(c1cccnc1)C3C(=O)NC1CCCCC1)C2C(=O)Nc1ccccc1 (stereo not drawn)	31*	-24	-2	-31	8	-31
COc1ccc(S(=O)(=O)N(CC(N)=O)C2CCCCC2)cc1Cl	-25	-13	-1	25	-3	93*
O=C1CC(C(=O)Nc2ccccc2)C2(CCCCC2)O1 (stereo not drawn)	-9	-22	0	9	0	7
CCOC(=O)c1[nH]c2cc3c(cc2c1NC(=O)CN1CCc2ccccc2C1)OCO3	-2	-19	.	2	14	7
CN(C)c1nc(N)nc(/C(C#N)=C/C2CC3C=CC2C3)n1 (stereo not drawn)	-42	-23	-1	42*	-6	-1
COCc1[nH]nc2c1C(c1ccccc1Cl)C(C#N)=C(N)O2 (stereo not drawn)	12	-3	0	-12	-5	88*
Cc1nn(C)c(C(=O)Nc2ccc(Br)cc2F)c1Br	.	.	8	.	.	.
SMILES	NFkB transloc inh	HUVEC tox TNFa	Phagocytosis inh	IL1B NFkB pot	VCAM1 TNFa inh	HUVEC tox IL1B
CC1CCN(C(=O)CSc2nnc(CNc3ccc(F)cc3)n2Cc2ccco2)CC1	32*	-6	-2	-32	10	84*
COC(=O)C1NN=C(C(=O)c2ccc(Cl)cc2)C1c1ccc(OC)cc1 (stereo not drawn)	.	.	-4	.	.	.
CCn1c(SCC(=O)NCc2cccs2)nnc1-c1ccncc1	-25	-52	-1	25	3	2
Oc1ccc(N2CCN(c3ncnc4sc5c(c34)CCC5)CC2)cc1	-20	-18	-2	19	86*	-50
O=C(N/N=C\c1c(O)ccc2ccccc12)c1ccc(S(=O)(=O)N2CCCCC2)cc1	.	.	-8	.	.	.
C=CCNC(=S)N1CCN(CCN=CC2=C(O)CC(c3ccco3)CC2=O)CC1 (stereo not drawn)	54*	-10	-1	-54	-7	93*
O=C(NCc1ccccc1)c1cnsn1	-15	-21	1	15	11	89*
CCOc1ccccc1N(CC(=O)N1CCCCCC1)S(C)(=O)=O	-10	-13	-1	10	-5	-23
COc1ccccc1N1CCN(C(CNC(=O)c2ccco2)c2cccnc2)CC1 (stereo not drawn)	-5	-24	-1	5	0	-48
COc1ccc(C(=O)Nc2nc3nccc(-c4ccccc4)n3n2)cc1	.	.	-6	.	.	.
O=S(=O)(Cc1cc(Sc2ccc(Cl)cc2)nc(-c2ccccc2)n1)c1ccccc1	-18	55	0	18	-50	11
Cc1ccc(NC(=O)COC(=O)c2cc(Cl)ccc2[N+](=O)[O-])cc1	.	.	24*[artifact]	.	.	.
Cc1cc(NC(=O)C2C3C=CC(C3)C2C(=O)O)no1 (stereo not drawn)	-27	100*	-3	27	?	-45
CC1(C)CC(=O)C=C(Nc2ccc(S(N)(=O)=O)cc2)C1	34*	-4	-4	-34	-4	8
COc1ccc(C(c2nnnn2C2CCCCC2)N2CCN(c3ccc(OC)cc3)CC2)cc1 (stereo not drawn)	-57	-10	-1	57*	4	14
COc1ccc(NC(=O)CN(C)C2CCCCC2)c([N+](=O)[O-])c1	.	.	-11	.	.	.
CC(=O)c1sc(NC(=O)C(C)C)nc1C	98*	-8	1	-98	6	-19
CCOC(=O)c1ccc(NC(=O)Cn2ncc(Cl)c(Cl)c2=O)cc1	.	.	-2	.	.	.
O=C(O)c1ccc(C(=O)O)c(C(=O)c2ccccc2)c1	19	-28	0	-19	11	80*
CCCn1cnc2c(sc3nc4c(cc32)CSC(C)(C)C4)c1=O	-1	86*	-1	1	20	2
O=C(NCc1ccccc1)c1cc(-c2cccs2)on1	-20	-52	-1	20	-8	-51
COc1ccc(-c2c/c(=N\c3nc(-c4ccccc4)c(C)s3)c3ccccc3o2)cc1O	-4	55	.	4	51*	24
Cc1cccc(N2C(=O)C(Oc3ccc(Cl)cc3Cl)C2C=O)c1C (stereo not drawn)	.	.	-9	.	.	.
CCCc1cc2c(c(NC(C)=O)n1)c(=O)oc1ccccc12	19	.	.	-19	.	78*
Oc1ccccc1C=NCC(O)c1ccccc1 (stereo not drawn)	.	.	-3	.	.	.
SMILES	NFkB transloc inh	HUVEC tox TNFa	Phagocytosis inh	IL1B NFkB pot	VCAM1 TNFa inh	HUVEC tox IL1B
COc1cc(/C=C/C(=O)OCC(=O)N2CCC(Cc3ccccc3)CC2)ccc1O	.	.	-5	.	.	.
CCOC(=O)CC(=O)CSc1nc2c(sc(=S)n2-c2ccccc2)c(=O)[nH]1	5	-18	1	-5	-45	-12
COc1cc(Cl)c(C)cc1NC(=O)CCCN1C(=O)CCC1=O	-16	-25	-1	16	18	7
Cc1cc(OCC(=O)N(C)C)c2c(-c3ccccc3)cc(=O)oc2c1	11	-28	.	-11	4	5
COc1ccc(C2CC(=O)C=C(NCCC(C)C)C2)cc1 (stereo not drawn)	-52	-47	.	52*	10	-9
O=C(c1ccccc1C(=O)N(c1ccccc1)c1ccccc1)N1CCCCC1	.	.	-3	.	.	.
